{
  "source": "PubChem BioAssay",
  "note": "A number with no mark means an inactive call. The source made the active and inactive calls. Rule as the data show it: active = inhibition above about 30%; inactive = the rest.",
  "data": [
    {"test_system": "transactivating tegument protein VP16 (Human herpesvirus 1), Gal4-VP16 luciferase reporter", "assay": "repression of VP16-driven luciferase reporter – cell-based, luminescence, high throughput, counter-screen for SRC3 inhibitor project (AID 588794)", "settings": "mammalian cells, at 3.6 µM, stronger effect = higher value", "values": [
      {"smiles": "Cc1ccc(C(=O)CSc2cnc3ccccc3n2)cc1C", "inhibition": "-33%"},
      {"smiles": "Cn1c(=O)c2c(nc(Oc3ccc4ccccc4c3)n2C)n(C)c1=O", "inhibition": "39.4% (active)"},
      {"smiles": "CC(=O)N1CCN(c2ccc(Oc3ncnc4sccc34)cc2)CC1", "inhibition": "16.9%"},
      {"smiles": "COc1ccc(-c2cn[nH]c2N)c(OC)c1", "inhibition": "50.5% (active)"},
      {"smiles": "Cc1ccc(NC(=O)NC2CC(=O)N(c3ccc4c(c3)OCCO4)C2)cc1C", "note": "(stereo unspecified)", "inhibition": "33.8% (active)"},
      {"smiles": "Cc1cc(=O)[nH]c(Nc2cccc(C(F)(F)F)c2)n1", "inhibition": "34.2% (active)"},
      {"smiles": "CC1CCN(Cc2c(C(=O)N/N=C/c3cc(Br)ccc3O)nnn2-c2nonc2N)CC1", "inhibition": "83.5% (active)"},
      {"smiles": "CC(=O)c1cccc(NC(=O)Nc2cccnc2)c1", "inhibition": "36.1% (active)"},
      {"smiles": "O=C(CCSc1nc2ccccc2s1)N/N=C/c1c(O)ccc2ccccc12", "inhibition": "23.7%"},
      {"smiles": "N=c1c2c(-c3ccccc3)c(-c3ccccc3)n(Cc3ccco3)c2ncn1CCCn1ccnc1", "inhibition": "54.2% (active)"},
      {"smiles": "COc1cc(Cl)cc(/C=N\\NC(=O)c2ccc3c(c2)OCO3)c1O", "inhibition": "33.3% (active)"},
      {"smiles": "O=C(N/N=C/c1sc(N2CCOCC2)nc1-c1ccccc1)c1cccc(S(=O)(=O)N2CCCC2)c1", "inhibition": "67% (active)"},
      {"smiles": "Cc1ccc(N=c2c([N+](=O)[O-])nn(-c3ccc4c(c3)OCCO4)n2O)cc1F", "inhibition": "-0.46%"},
      {"smiles": "O=C(c1ccncc1)N(Cc1cc2ccccc2[nH]c1=O)C1CCCCC1", "inhibition": "23.2%"},
      {"smiles": "COc1ccc(Cl)cc1Nc1nc(-c2sc(NC(=O)C(C)(C)C)nc2C)cs1", "inhibition": "35.9% (active)"},
      {"smiles": "O=C(/C=C/c1ccc(OCCCF)cc1)Nc1ccnc(-c2cccnc2)n1", "inhibition": "11.1%"}
    ]}
  ]
}
